Screening data: PubChem, National Center for Advancing Translational Sciences (NCATS)
RORg inh = qHTS for inhibitors of ROR gamma transcriptional activity; Nuclear receptor ROR-gamma (Mus musculus), P51450; Drosophila S2 Gal4-RORgamma UAS-luciferase reporter, 20 h; Potency, µM (highest dose often 53.6 µM), inactives show top-dose activity change, negative = inhibition, most hits filed as inhibitors; hit rate 5.4% among 310,000; AID 2551, 2010; further: on the % scale 0 is the no-effect control and ±100 the full control effect; nearly all actives have a fitted effect of over 60% in size
Target sequence (P51450 whole entry, looked up, the tested form may be a part): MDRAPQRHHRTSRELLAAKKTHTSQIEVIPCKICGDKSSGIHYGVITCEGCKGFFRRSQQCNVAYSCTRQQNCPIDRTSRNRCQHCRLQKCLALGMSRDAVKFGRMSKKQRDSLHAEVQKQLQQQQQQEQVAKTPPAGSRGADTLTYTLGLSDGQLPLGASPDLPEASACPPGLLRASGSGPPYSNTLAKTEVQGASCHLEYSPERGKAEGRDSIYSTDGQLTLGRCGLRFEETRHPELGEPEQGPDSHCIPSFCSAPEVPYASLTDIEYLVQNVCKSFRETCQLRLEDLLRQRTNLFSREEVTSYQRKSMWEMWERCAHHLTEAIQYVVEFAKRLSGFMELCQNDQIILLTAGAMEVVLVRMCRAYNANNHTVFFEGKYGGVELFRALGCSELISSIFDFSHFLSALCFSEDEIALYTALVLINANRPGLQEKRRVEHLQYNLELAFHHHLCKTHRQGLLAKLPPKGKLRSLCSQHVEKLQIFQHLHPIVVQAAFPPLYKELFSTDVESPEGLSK
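Drosophila S2 cells stably expressing Gal4-DBD/mouse RORγ fusion under metallothionein promoter plus UAS-luciferase; compound 1 h, then 700 uM CuSO4 induction for 20 h at ambient temperature; inhibition read as reduced luminescence.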
Epigenetic derep = Quantitative High-Throughput Screen for Regulators of Epigenetic Control | murine LDR cells, GFP reporter derepression, 30 h | Potency, µM (top dose mostly 53.9 µM), for the others: at the top dose GFP activation, most hits filed as activators | AID 1865, 2009 | hit rate 0.2% among 280,000; further: % of control where 0% means no effect; nearly all actives have a fitted effect of over 60% in size
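In this reporter-derepression format, murine cells bearing a silenced integrated CMV-GFP locus incubate with test compound (30 h, 37 C), then are washed and imaged; fluorescent objects of 20–120 um count as induced cells.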
Sfp inh = qHTS Assay for Inhibitors of Bacillus subtilis Sfp phosphopantetheinyl transferase (PPTase); AID 1490, 2009; Potency, µM, inactives show largest response in the series, negative = inhibition, usual class: inhibitors; Biochemical Sfp PPTase activity, qHTS; hit rate 3.5% among 310,000; 4'-phosphopantetheinyl transferase ffp (Bacillus subtilis), Q9F4F7;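 further: the enzyme is Sfp with the accession as filed and its product quenches rhodamine fluorescence; 0% = enzyme reaction without inhibitor and -100% = no enzyme wells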
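Reaction rates are the 30-min fluorescence difference (ex 525, em 598 nm) in wells containing 15 nM Sfp, 5 uM rhodamine-CoA and 12.5 uM BHQ-2-YbbR at pH 7.6 with 10 mM MgCl2.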
VP16 counter = VP16 counterscreen qHTS for inhibitors of ROR gamma transcriptional activity; Drosophila S2 Gal4-VP16 UAS-luciferase, luminescence, 20 h; Potency, µM (doses to about 53.6 µM), for the others: at the highest dose activity, negative = inhibition, usual class: inhibitors; hit rate 3.5% among 310,000; AID 2546, 2010;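 further: Gal4-VP16 expression switched on by copper sulfate through the metallothionein promoter; on the % scale 0 is the no-effect control and ±100 the full control effect; nearly all actives have a fitted effect of over 50% in size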
ClpP mod = qHTS Assay for Activators of ClpP; Potency, µM (doses to about 57.5 µM), for inactives: at the highest dose activity change, negative = active; ATP-dependent Clp protease proteolytic subunit (Bacillus subtilis (strain 168)), P80244; hit rate 1.9% among 340,000; purified B. subtilis ClpP, FRET peptide cleavage, 20 min; active means well fitted falling curve with a large enough effect; inconclusive means small, poorly fitted or top-dose-only effect; inactive means no such curve, though single readings can be large or run the other way; further: the source files actives as falling curves though it sought activators and does not explain the sign; nearly all actives have a fitted effect of over 65% in size
Target sequence (P80244 whole entry, looked up): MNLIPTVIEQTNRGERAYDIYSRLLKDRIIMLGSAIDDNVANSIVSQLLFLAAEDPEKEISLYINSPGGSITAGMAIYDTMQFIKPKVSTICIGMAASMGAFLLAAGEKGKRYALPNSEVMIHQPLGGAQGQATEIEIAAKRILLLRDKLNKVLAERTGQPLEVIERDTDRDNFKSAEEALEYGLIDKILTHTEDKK
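Purified B. subtilis ClpP, 10 microg/mL final in Tris/HCl pH8 with KCl, BSA, glycerol and Tween-20, cleaved an Abz/nitrotyrosine-quenched decapeptide. Fluorescence (ex 320, em 430) was read at 0 and 20 min at room temperature. Delta was normalized to 5.8 microM ADEP and DMSO/no-enzyme controls.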
PINK1 modulator = A Quantitative High throughput Screen to Identify Chemical Modulators of PINK1 Expression; PINK1 immunofluorescence, high-content cytometry, 24 h; Potency, µM (top dose mostly 76.6 µM), for the others: top-dose activation (PINK1 increase), actives largely listed as activators; hit rate 0.2% among 410,000; AID 624263, 2012; active means well fitted activation curve with a large enough effect; inconclusive means small, poorly fitted or top-dose-only effect; cell line not stated here; further: % of control where 0% means no effect; nearly all actives have a fitted effect of over 65% in size
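Fluorescence from anti-PINK1 antibody, together with nuclear and cell stains, was scanned on a laser-scanning cytometer. Before staining, stable-line cells were incubated 24 hours with compounds at 5 concentrations; primary antibody 12 h at 10 degrees C.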
Active calls of the source: *; ? = inconclusive; . = no result shown; ! = a repeat was not active; [ ] = remark or other dose. Only some compounds are listed: those with a hit (about 8.1% of all), similar ones and a draw of the others. Unless noted, the call rests on the fitted dose curve; in most records, active means well fitted curve in the direction sought with a large enough effect; inconclusive means small, poorly fitted or top-dose-only effect, or another doubt; inactive means no such curve, though single readings can be large; an effect the other way counts as inactive or inconclusive. Potency means the concentration at half of the fitted maximal effect.

SMILES	RORg inh	Epigenetic derep	Sfp inh	VP16 counter	ClpP mod	PINK1 modulator
COc1ccc2c(c1)c1c(c(=O)n(Cc3ccccc3)c(=O)n1CC(=O)Nc1ccccc1OC)n2C	.	4%	.	.	20µM*	1%
O=C1c2ccccc2S(=O)(=O)N1Cc1nc2ccccc2s1	3.2µM*	1%	-2%	4µM*	-2%	-1%
O=C(c1ccc(Cn2c(=S)[nH]c3cc4c(cc3c2=O)OCO4)cc1)N1CCN(c2ccccc2)CC1	3.2µM*	-1%	11%	6.3µM*	.	1%
CC(C)CC(=O)Nc1ccccc1OCc1cc(=O)n2ccccc2n1	.	3%	.	.	?	0%
O/N=C(/C[n+]1cccc(Br)c1)c1ccc2ccccc2c1	.	.	.	.	-2%	0%
O=C(NCc1ccccc1)C1(C(F)(F)F)C/C(=C/Cc2ccccc2)CCCO1 (stereo unspecified)	1%	.	-10%	-3%	.	.
Cc1cccc(C=Nc2ccccc2C(N)=O)c1	39%	-1%	15%	-8%	22µM*	12%[38.3 µM]
COc1cc(-c2noc(CCCC(=O)Nc3ccc(C(N)=O)cc3)n2)cc(OC)c1OC	15%	0%	15%	?	.	1%
CC1CCC2(CC1)NC(=O)N(CC(=O)c1ccc[nH]1)C2=O (stereo unspecified)	-10%	-1%	14%	1%	28µM*	3%
COc1ccc(-c2noc(CCC(=O)NC3CCCCCC3)n2)cc1	25%	.	9%	-6%	-1%	1%
CC1CCCC(NC(=S)Nc2ccc(SC(F)F)cc2)C1C (stereo unspecified)	0.5µM*	1%	-16%	5µM*	-4%	?
O=C(c1ccco1)N(Cc1ccccc1)Cc1ccccn1	18%	1%	-18%	2%	0%	0%
Cc1cc(C)nc(SCc2ccc(C(=O)N/N=C/c3ccccn3)cc2)n1	7.1µM*	7%	-4%	14µM*	-24%	-2%
CCCCNC(=S)Nc1ccc(OC)nc1	10µM*	3%	8%	-2%	-2%	-1%
Cn1ccnc1Sc1cc(NCCCO)c([N+](=O)[O-])c2nonc12	1.3µM*	?	?	11µM*	-6%	-2%
Cc1cccc(C2Nc3ccccc3C(=O)N2CCc2ccccc2)n1 (stereo unspecified)	20%	0%	4%	-8%	18µM*	1%[38.3 µM]
Cc1cc2nc(-c3ccc[nH]c3=O)[nH]c2cc1C	7.9µM*	.	7%	6.3µM*	4%	1%
CCOc1ccccc1NC(=O)N1CCc2c(sc(C)c2CC)C1c1ccccc1 (stereo unspecified)	.	-4%	.	.	-4%	0%
CCCN1C(=O)/C(=C/c2ccc(C)s2)SC1=Nc1ccc(OC)cc1	2%	1%	-4%	2%	1%	9%
O=C(COC(=O)c1cc(Br)ccc1O)Nc1cc(S(=O)(=O)N2CCCC2)ccc1Cl	-2%	0%	56µM*	-5%	-3%	-1%
Cc1ccc(CNC(=O)c2cnc3c(-c4ccc(F)cc4)c(C)nn3c2C)o1	.	1%	.	.	-1%	4%
COc1ccc(NC(=S)Nc2cccc3cnccc23)cc1	-32%	-2%	?	1%	-1%	1%
O=C(NCC(c1cccnc1)N1CCN(c2ccc(F)cc2)CC1)OCc1ccccc1 (stereo unspecified)	13µM*	2%	-2%	?	-2%	1%
CC(C)(O)C(=O)O	-4%	.	.	9%	.	.
CCc1c(C)sc(NC(=O)c2ccccc2[N+](=O)[O-])c1C(N)=O	30%	-1%	-21%	-3%	2%	3%
SMILES	RORg inh	Epigenetic derep	Sfp inh	VP16 counter	ClpP mod	PINK1 modulator
Cc1cccnc1NCC(O)COc1ccccc1 (stereo unspecified)	37%	0%	16%	16%	28µM*	0%
FC(F)(F)c1ccc2c(c1)ncc1c(-c3ccccc3)nn(-c3ccccc3)c12	.	-2%	.	.	0%	3%
O=C(NNC1=Nc2ccccc2SC1)c1ccccc1F	0.89µM*	3%	5%	0.71µM*	.	0%
O=C1/C(=C\Nc2ccc(Cl)cc2)CCN1c1ncccn1	11%	-1%	89µM*	-3%	-12%	-1%
O=C(NC(=S)Nc1ccc(CN2CCOCC2)cc1)c1ccc([N+](=O)[O-])cc1Cl	7.9µM*	0%	-15%	?	.	1%
CC(=O)c1cccc(NC(=S)NC(=O)c2ccccc2Cl)c1	13µM*	0%	7%	-86%	1%	3%
CCCN1CCN(CCCNC(=O)c2ccc3c(c2)sc2nc(-c4ccc(C)cc4)cn23)CC1	.	1%	.	.	4%	1%
COc1cc(C(=O)NC(=S)Nc2ccccc2N2CCOCC2)cc(OC)c1OC	-16%	.	35µM*	-13%	3%	3%
Cc1cc([N+](=O)[O-])ccc1NC(=S)NC1CCCC1	-4%	.	20%	-22%	2%	-1%
COc1ccc(OC)c(C2CC(=O)N3CN(c4ccc(C)c(Cl)c4)CSC3=C2C#N)c1 (stereo unspecified)	-29%	0%	7.1µM*	6%	-1%	6%
COc1ccc(/C=c2\[nH]c(=O)/c(=C/c3ccc(OC)cc3)[nH]c2=O)cc1	.	.	.	.	-1%	.
CCNC(=S)Nc1ccc(OCc2nc3ccccc3s2)cc1	13µM*	.	20µM*	16µM*	0%	1%
Cc1[nH][nH]c(=O)c1C(c1ccc(Br)cc1)c1c(C)[nH][nH]c1=O	0%	.	3%	0%	.	0%
CCOC(=O)C1=C(C)NC(=S)NC1c1ccco1 (stereo unspecified)	-39%	0%	71µM*	-4%	.	1%
O=C1CCc2cc(-c3csc(-c4ccc(O)cc4)n3)ccc2N1	.	.	.	.	?	6%
CCCCC1=CC2=CC(=O)C(C)(OC(=O)C3CCCC3)C(=O)C2=CO1 (stereo unspecified)	15%	0%	71µM*!	-2%	7%	4%
Cc1ccc(-c2nc3ccc(NS(=O)(=O)c4ccccc4)cc3[nH]2)o1	22%	9%	35µM*	-5%	-8%	-5%[38.3 µM]
O=C(Nc1c(F)cccc1F)c1ccc(-n2cncn2)nc1	1%	0%	10%	2%	0%	0%
C[C@@H]1CN([C@H](C)CO)C(=O)c2cc(/C=C/c3ccccc3)cnc2O[C@H]1CN(C)C(=O)NC1CCCCC1	.	.	.	.	4%	0%
C=C(C)CSc1nc2sc3c(c2c(=O)n1-c1ccccc1)CCC(C)C3 (stereo unspecified)	.	-1%	.	.	-1%	7%
